{"source": "PubChem BioAssay AID651661", "about": "(Broad Institute, 2012)", "note": "Out of some 350,000 compounds screened, about 2,300 (0.66%) were called active. The full list was thinned out, with actives kept by preference. Unmarked numbers belong to inactive results.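 How the source made its calls: active means mean inhibition of at least 50% after viability correction, with every replicate also passing that limit; inconclusive means mean reaches 50% but only one of two replicates passes; inactive means the rest.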"}
{"test": "EWS/Fli-driven NR0B1 reporter inhibitors, primary screen, A673 cells, NR0B1 luciferase, luminescence, MLPCN library (AID 651661);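 further: firefly luciferase signal divided by Alamar Blue viability fluorescence both relative to DMSO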", "conditions": "viability-normalised, at 12.6 µM, stronger effect = higher value"}
{"smiles": "O=C1/C(=C\\c2ccc([N+](=O)[O-])cc2)CS(=O)(=O)C/C1=C/c1ccc([N+](=O)[O-])cc1", "inhibition": "74.9% (active)"}
{"smiles": "O=C(NC[C@@H]1[C@@H](c2ccccc2)[C@H](CO)N1C(=O)C1CCC1)NC1CCCC1", "inhibition": "14.7%"}
{"smiles": "COC(=O)C[C@H]1CC[C@H]2[C@@H](COc3ccc(NC(=O)Nc4cccc(F)c4)cc3C(=O)N2C)O1", "inhibition": "-0.36%"}
{"smiles": "CCCn1nc(C(=O)Nc2ccc3nc(C)sc3c2)c2ccccc2c1=O", "inhibition": "-12%"}
{"smiles": "C[C@@H](NC(=O)C[C@H]1C[C@@H]2c3cc(NC(=O)c4ccc5c(c4)OCO5)ccc3O[C@@H]2[C@@H](CO)O1)c1ccccc1", "inhibition": "2.79%"}
{"smiles": "O=C(C1CCC1)N1CC[C@@H]2[C@H]1c1cc(C#Cc3ccc(F)cc3)ccc1N[C@@H]2CO", "inhibition": "11%"}
{"smiles": "CCCC(=O)N1CC2(C1)CN(C(=O)COC)[C@@H](CO)c1c2c2ccc(OC)cc2n1C", "inhibition": "23.9%"}
{"smiles": "COc1ccc(Cn2c(=S)[nH]c3cc(C(=O)N4CCCCC4)ccc3c2=O)cc1", "inhibition": "-2.4%"}
{"smiles": "COc1ccc(OC)c(NC(=O)c2sc3nc(C)cc(C)c3c2N)c1", "inhibition": "-6%"}
{"smiles": "Cc1ccc(C)c(Cn2nnc3c(=O)[nH]c(C(=O)Nc4ccc(F)cc4)nc32)c1", "inhibition": "-4.91%"}
{"smiles": "C[C@H]1CN([C@@H](C)CO)S(=O)(=O)c2ccc(-c3cccc(C#N)c3)cc2O[C@H]1CN(C)C(=O)c1ccccc1", "inhibition": "4.97%"}
{"smiles": "CC(C)NC(=O)N1C[C@@H]2[C@H](c3ccccc31)[C@@H](CO)N2Cc1ccc(Cl)cc1", "inhibition": "14.5%"}
{"smiles": "COc1ccc(CN(C)C[C@@H]2OCCCC[C@H](C)Oc3ccc(NC(=O)c4ccccc4)cc3C(=O)N([C@H](C)CO)C[C@H]2C)cc1", "inhibition": "4.63%"}
{"smiles": "O=C(CCl)N(Cc1cccc([N+](=O)[O-])c1)c1cccc(Cl)c1", "inhibition": "60% (active)"}
{"smiles": "N#C[C@@H]1[C@H](c2ccccc2-c2ccccc2F)[C@@H](CO)N1C(=O)c1ccccn1", "inhibition": "31.4%"}
{"smiles": "CN(C)CC(=O)N1[C@@H](C#N)[C@@H](c2ccccc2-c2ccccc2F)[C@@H]1CO", "inhibition": "-0.399%"}
{"smiles": "C[C@H](CO)N1C[C@H](C)[C@@H](CN(C)CC2CC2)OCCCC[C@H](C)Oc2ccc(NC(=O)Cc3ccccc3)cc2C1=O", "inhibition": "32%"}
{"smiles": "O=C(Nc1ccccc1F)N[C@H]1CC[C@@H](CCNS(=O)(=O)c2ccc(F)cc2)O[C@@H]1CO", "inhibition": "4.92%"}
{"smiles": "Cn1cnc(S(=O)(=O)N2CC[C@@H]3[C@H]2c2cc(C#Cc4cccc(F)c4)ccc2N[C@@H]3CO)c1", "inhibition": "0.925%"}
{"smiles": "CC(C)CNC(=S)Nc1ccc(F)cc1", "inhibition": "86.6% (active)"}
{"smiles": "COc1ccccc1-n1c(CNC(=O)c2ccccc2)nnc1SCC(=O)Nc1nnc(C)s1", "inhibition": "4.12%"}
{"smiles": "CC(=O)Nc1ccc2c(c1)C(=O)N(C)[C@H]1CC[C@H](CC(=O)NCc3ccccc3Cl)O[C@H]1CO2", "inhibition": "-1.68%"}
{"smiles": "Cc1ccc(-c2nc3ccc(Cl)cn3c2Cc2ccccc2)cc1", "inhibition": "-80.4%"}
{"smiles": "C[C@@H]1CCCCO[C@H](CN(C)CC2CCCCC2)[C@H](C)CN([C@H](C)CO)C(=O)c2cc(NC(=O)Nc3ccc(F)cc3)ccc2O1", "inhibition": "-1.9%"}
{"smiles": "C[C@@H]1CCCCO[C@@H](CN(C)Cc2ccncc2)[C@H](C)CN([C@H](C)CO)C(=O)c2cc(NC(=O)NC3CCCCC3)ccc2O1", "inhibition": "0.242%"}
{"smiles": "COCC(=O)N1[C@H](CO)[C@H](c2ccccc2)C12CN(C(=O)NC1CCCCC1)C2", "inhibition": "-12.4%"}
{"smiles": "COc1ccc(-c2cc(NC=O)c3ncc(-c4ccccc4)n3c2)cc1OC", "inhibition": "12.5%"}
{"smiles": "CC(=O)N(CN1C(=O)C2C3C=CC(C3)C2C1=O)c1cccc(Cl)c1", "note": "(stereo unspecified)", "inhibition": "-2.77%"}
{"smiles": "COc1ccc(C#Cc2ccc3c(c2)[C@]2(C(=O)N3)[C@H](c3ccccc3OCCO)N3[C@H](c4ccccc4)[C@H](c4ccccc4)OC(=O)[C@H]3[C@@H]2C(=O)N2CCCCCCC2)cc1", "inhibition": "7.03%"}
{"smiles": "O=C(NCC[C@H]1CC[C@@H](NS(=O)(=O)c2cccc(Cl)c2)[C@@H](CO)O1)c1cnccn1", "inhibition": "-2.88%"}
{"smiles": "C[C@H]1CN([C@@H](C)CO)C(=O)c2c(c3ccccc3n2C)-c2ccccc2CO[C@H]1CN(C)C(=O)Nc1ccc(F)cc1", "inhibition": "-3.34%"}
{"smiles": "Cc1ccc2nc(-c3ccncc3)cc(C(=O)Nc3ccc4c(c3)OCCO4)c2c1", "inhibition": "57.8% (active)"}
{"smiles": "Cc1cc(C)nc(S/C=C/C(=O)c2ccccc2)n1", "inhibition": "50.2% (active)"}
{"smiles": "O=C(Nc1ccc(F)cc1)N[C@@H]1CC[C@H](CC(=O)N2CCCCC2)O[C@H]1CO", "inhibition": "6.37%"}
{"smiles": "COc1ccc(CNC(=O)C[C@@H]2C=C[C@@H](NC(=O)c3ccc4c(c3)OCO4)[C@@H](CO)O2)cc1", "inhibition": "-0.519%"}
{"smiles": "Cc1noc(C)c1NC(=O)Nc1ccc2c(c1)CC(=O)N([C@H](C)CO)C[C@@H](C)[C@@H](CN(C)Cc1ccncc1)O2", "inhibition": "-1.93%"}
{"smiles": "Cc1nnc(NC(=O)CSc2nccn2-c2cccc(C)c2C)s1", "inhibition": "60.5% (active)"}
{"smiles": "COc1ccc(-c2cc(NC(C)=O)c3ncc(-c4cc(OC)c(OC)c(OC)c4)n3c2)cn1", "inhibition": "64.5% (active)"}
{"smiles": "CC(C)NC(=O)N1[C@@H]2CN(C(=O)C3CCCCC3)c3ccccc3[C@@H]2[C@@H]1CO", "inhibition": "1.34%"}
{"smiles": "C[C@H]1CN([C@@H](C)CO)C(=O)Cc2cc(NS(=O)(=O)c3ccccc3)ccc2O[C@H]1CN(C)Cc1ccc(C(=O)Nc2ccccc2N)cc1", "inhibition": "-7.96%"}
{"smiles": "C[C@@H]1CCCCO[C@H](CN(C)CC2CC2)[C@@H](C)CN([C@H](C)CO)C(=O)c2cc(NC(=O)Nc3ccc(F)cc3)ccc2O1", "inhibition": "-1.94%"}
{"smiles": "COc1ccc(NC(=O)Nc2ccc3c(c2)C(=O)N([C@@H](C)CO)C[C@H](C)[C@H](CN(C)Cc2ccc(C(F)(F)F)cc2)OCCCC[C@H](C)O3)cc1", "inhibition": "6.84%"}
{"smiles": "COc1ccc(S(=O)(=O)N2CCCCN3[C@H](C2)[C@H](c2ccc(C4=CCCC4)cc2)[C@@H]3CO)cc1", "inhibition": "-9.53%"}
{"smiles": "COc1ccc(-c2nc(CCNC(=O)c3ccc(Br)o3)cs2)cc1", "inhibition": "-1.15%"}
{"smiles": "C[C@H]1CN([C@@H](C)CO)S(=O)(=O)c2ccc(C#Cc3ccncc3)cc2O[C@@H]1CN(C)C(=O)Nc1ccc2c(c1)OCO2", "inhibition": "55.5% (active)"}
{"smiles": "CO[C@H]1CN(C)C(=O)c2ccc(NC(=O)C3CCC3)cc2OC[C@@H](C)NC[C@H]1C", "inhibition": "10.2%"}
{"smiles": "C[C@@H]1CN([C@@H](C)CO)C(=O)Cc2cc(NC(=O)CCCCCC(=O)Nc3ccccc3N)ccc2O[C@@H]1CN(C)C(=O)NC1CCCCC1", "inhibition": "2.61%"}
{"smiles": "S=C(NCc1ccc2c(c1)OCO2)NCc1ccco1", "inhibition": "-23.2%"}
{"smiles": "C[C@H](CO)N1C[C@H](C)[C@@H](CN(C)Cc2ccc(-c3ccccc3)cc2)Oc2ccc(NC(=O)CCCN(C)C)cc2CC1=O", "inhibition": "4.89%"}
{"smiles": "Cc1ccc2nc(-c3ccc(Br)cc3)cn2c1", "inhibition": "71.9% (active)"}
{"smiles": "C[C@H]1CN([C@@H](C)CO)C(=O)c2cccc(NS(=O)(=O)c3ccc(F)cc3)c2O[C@@H]1CN(C)C", "inhibition": "1.9%"}
{"smiles": "O=C(C[C@@H]1CC[C@H]2[C@@H](COC[C@H](O)CN2Cc2ccc(F)cc2)O1)N1CCc2ccccc2C1", "inhibition": "2.81%"}
{"smiles": "C[C@H]1CCCCO[C@@H](CN(C)Cc2ccc3c(c2)OCO3)[C@@H](C)CN([C@@H](C)CO)C(=O)c2cc(NC(=O)Nc3ccc(F)cc3)ccc2O1", "inhibition": "73.8% (active)"}
{"smiles": "COC(=O)C1=C(C)N(Cc2ccc(C(F)(F)F)cc2)C(=NCc2ccccc2)NC1c1ccccc1C(F)(F)F", "note": "(stereo unspecified)", "inhibition": "25.1%"}
{"smiles": "CCOc1ccc(CCN2C(=O)c3cccnc3C2=O)cc1OCC", "inhibition": "9.92%"}
{"smiles": "C[C@H](O)C#Cc1ccc2c(c1)O[C@@H](CN(C)CC1CCCC1)[C@H](C)CN([C@@H](C)CO)S2(=O)=O", "inhibition": "-1.43%"}
{"smiles": "COc1ccc(-c2ccccc2[C@@H]2[C@@H](C#N)N(C(=O)NC3CCCC3)[C@H]2CO)cc1", "inhibition": "4.32%"}
{"smiles": "COc1ccc(-c2csc3ncnc(N4CCN(S(=O)(=O)c5ccccc5C#N)CC4)c23)cc1", "inhibition": "22.1%"}
{"smiles": "C/C=C/c1ccc(C2[C@H]3CNC[C@@H]2N3Cc2cccc(F)c2)cc1", "note": "(stereo partly specified)", "inhibition": "4.29%"}
{"smiles": "COc1ccc(-c2cc(NC=O)c3ncc(-c4cccc(C(=O)N(C)C)c4)n3c2)c(OC)c1", "inhibition": "8.25%"}
{"smiles": "C[C@H]1CN([C@@H](C)CO)C(=O)Cc2cc(NC(=O)C3CC3)ccc2O[C@H]1CN(C)S(=O)(=O)c1ccc(Cl)cc1", "inhibition": "52.2% (active)"}
{"smiles": "C[C@@H]1CN([C@H](C)CO)C(=O)c2cc(NC(=O)Nc3ccc(C(F)(F)F)cc3)ccc2O[C@@H](C)CCCCO[C@@H]1CN(C)Cc1ccc(C(F)(F)F)cc1", "inhibition": "-13.8%"}
{"smiles": "NC(=O)c1ccc(NC(=O)COC(=O)c2c3c(nc4ccccc24)/C(=C\\c2ccc4c(c2)OCO4)CCC3)cc1", "inhibition": "-2.89%"}
{"smiles": "C[C@@H]1CN([C@@H](C)CO)C(=O)Cc2cc(NC(=O)C3CCCCC3)ccc2O[C@@H]1CN(C)Cc1ccc(C(=O)Nc2ccccc2N)cc1", "inhibition": "12.7%"}
{"smiles": "CC(C)OCCCNC(=O)CN1C(=O)/C(=C/c2ccccc2F)Oc2ccccc21", "inhibition": "-9.7%"}
{"smiles": "COc1ccc(NC(=O)C2Cc3c(-c4ccc5c(c4)OCO5)ccnc3O2)cn1", "note": "(stereo unspecified)", "inhibition": "52.6% (active)"}
{"smiles": "CCOc1ccc(C(=O)Nc2ccc(CN3CCOCC3)cc2)cc1Cl", "inhibition": "-7.97%"}
{"smiles": "CCCC#Cc1ccc([C@H]2[C@H](CO)N3C(=O)CN(C(=O)c4ccc(F)cc4)C[C@@H]23)cc1", "inhibition": "-7.03%"}
{"smiles": "CC(=O)Nc1ccc(C=Cc2ccc([N+](=O)[O-])cc2)cc1", "inhibition": "-72.7%"}
{"smiles": "CCOc1cc2[nH]c(=S)n(Cc3ccc(C(=O)N4CCN(C)CC4)cc3)c(=O)c2cc1OCC", "inhibition": "67.5% (active)"}
{"smiles": "CC(C)C(=O)Nc1ccc2c(c1)C(=O)N(C)[C@H]1CC[C@H](CC(=O)NCc3ccc(F)cc3)O[C@H]1CO2", "inhibition": "-4.82%"}
{"smiles": "COc1ccc2c3c(n(C)c2c1)[C@H](CO)N(S(=O)(=O)c1ccc(C)cc1)CC31CN(C(=O)c2ccccn2)C1", "inhibition": "-3.69%"}
{"smiles": "OCCN1CCN(C(=S)c2ccc(-c3ccccc3)cc2)CC1", "inhibition": "69% (active)"}
{"smiles": "NC(N)=Nc1nc(-c2ccccc2)c2cc(Cl)ccc2n1", "inhibition": "63.6% (active)"}
{"smiles": "O=C(N[C@H]1CC[C@H](CCNS(=O)(=O)c2ccc(F)cc2)O[C@H]1CO)c1cccnc1", "inhibition": "-0.681%"}
{"smiles": "COc1ccc(CN(C)C[C@@H]2OCCCC[C@@H](C)Oc3ccc(NS(=O)(=O)c4ccc(C)cc4)cc3C(=O)N([C@@H](C)CO)C[C@H]2C)cc1", "inhibition": "-18.8%"}
